The nature of test [1]: reducers of endogenous Her2 protein level, primary screen, SKBR3 breast tumor cells, AlphaScreen, ATP viability (AID 461;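 active = Her2 level under about 52% in both replicate screens, with viability over 70% of control, limit read from the data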;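 as to Her2 level: lower value means less Her2 protein in the cells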;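 as to viability: percent of carrier control wells set as 100% viability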). As to conditions: 18-24 h, measured here: SKBR3 viability, ATP luminescence, at 10 µM. In general terms: Bead proximity is the source of the signal in Alpha formats.
For test [2], the target named is Receptor tyrosine-protein kinase erbB-2 (Homo sapiens) (UniProt P04626). The description is as above. As to conditions: 18-24 h, at 10 µM, stronger effect = lower value.
A short description of test [3]: SK-BR-3 cell growth inhibitors, pilot screen, 24 h, human (AID 572;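 active = viability at or below 10% of carrier control in both of two separate runs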;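 also: compound exposure lasted between 18 and 24 h rather than exactly 24 h; 100% = carrier-treated control wells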). As to conditions: SK-BR-3 viability, CellTiter-Glo luminescence, at 10 µM, stronger effect = lower value. Background: In ATP-based viability assays light output follows the ATP content of the culture.
Test [4] can be described thus: HUVEC growth inhibition – cell-based, human, primary screen (AID 575).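 Also: 100% = median of untreated cell wells with 0.1% DMSO on each plate.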 As to conditions: HUVEC proliferation, CellTiter-Glo luminescence, 72 h; at 10 µM; stronger effect = lower value.
The nature of test [5]: growth inhibitors of H69AR lung tumor, primary screen, human, duplicate replicates (AID 580;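 active = viability at or under a set limit in both replicates, limit being median viability minus 3 SD, cut at about 48% in these data, passing the limit was not always enough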;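 also: 100% = mean luminescence of untreated wells and 0% = no signal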). As to conditions: H69AR lung tumor cells viability, ATP luminescence, 72 h; at 10 µM; stronger effect = lower value.
Test [6] in a line: reversal of MRP1-mediated doxorubicin resistance, pilot screen, H69AR cells, doxorubicin co-treatment (AID 601;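 active = viability loss from added drug above about 55%, and viability with drug at most 40%, in both replicates, limit read from the data, passing the limit was not always enough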). As to conditions: CellTiter-Glo, 72 h, at 10 µM; for differential viability (reversal): stronger effect = higher value.
The nature of test [7]: 384-well plate pilot, post-Golgi transport modulator project, inhibition of yeast transport mutant growth (AID 636; in the data active = inhibition above about 31%). As to conditions: absorbance 615 nm, about 18 h, stronger effect = higher value.
Test [8] in a line: growth suppression of yeast trafficking mutant, preliminary HTS, modulators of trafficking downstream of Golgi apparatus project, 1536-format plate, OD 615 nm (AID 637; in the data active = inhibition above about 30%). As to conditions: yeast transport mutant growth, absorbance 615 nm, 18 h; stronger effect = higher value.
Test [9] can be described thus: OD615 S. cerevisiae growth inhibition, permissive medium, pilot counter-assay, permissive growth control for S. cerevisiae lifespan shortening project (AID 705;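 active = growth inhibition above 25% in both replicates, a cutoff set 3 SD above the mean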). As to conditions: OD615, 24 h, at 10 µM, stronger effect = higher value.
Test [10] in a line: Restrictive medium S. cerevisiae growth inhibition, OD615, pilot screen of yeast lifespan reduction project, restrictive growth control (AID 706;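 active = growth inhibition above a set limit, 3 SD over mean compound inhibition, in both replicates, cut at about 43% in these data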;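 also: modified DeaD lifespan yeast strain shifted to restrictive glucose medium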). As to conditions: OD615, 48 h, at 10 µM, stronger effect = higher value.
Test [11] can be described thus: viability gain of MRP-1-high H69AR cells under doxorubicin, pilot screen, MRP-1 activator project, CellTiter-Glo, duplicate (AID 807;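 active = viability increase at or above a cutoff of the median across tested compounds plus 3 SD, cut at about 8.5% in these data, passing the limit was not always enough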;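 also: compound pretreatment 18-22 h then 72 h combined with doxorubicin; 0% = doxorubicin alone and 100% = vehicle without doxorubicin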). As to conditions: H69AR viability with doxorubicin, CellTiter-Glo luminescence; at 10 µM; stronger effect = higher value.
Test [12] is described as follows: growth suppression of beta-catenin knockout HCT116, pilot screen, human colon tumor cells (AID 823;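 active = cell viability at or below a set limit in both duplicate runs, the limit being the all-compound median minus 4 SD, cut at about 23% in these data, passing the limit was not always enough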;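 also: 0% = wells killed by 20 µM Hyamine and 100% = untreated DMSO cell wells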). As to conditions: CellTiter-Glo, 60 h, at 10 µM, stronger effect = lower value.
Test [13] in a line: growth suppression of PTEN-deleted HCT116, pilot screen, cell-based, HCT116 clonal line, CellTiter-Glo (AID 824;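 active = viability at or below 27.92% in each of two runs, the all-compound median minus 4 SD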;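 also: 0% = 20 µM Hyamine control and 100% = vehicle cell control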). As to conditions: 60 h, at 10 µM, stronger effect = lower value.
Test [14] is described as follows: inhibitors of the yeast RAM network, pilot screen, dse1pr::URA3 reporter, 5-FOA selection (AID 869;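 active = inhibition over a set limit, the all-compound mean plus 3 SD, in both replicate runs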;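 also: 0% = DMSO wells with no growth and 100% = 10 µM 1-NA-PP1 with full growth; RAM network block rescues cells from 5-FOA so hits raise OD615 growth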). As to conditions: S. cerevisiae dse1pr::URA3 5-FOA growth, OD615, 2 d; at 10 µM; stronger effect = higher value; strain carries analog-sensitive mutant Cbk1 kinase.
The nature of test [15]: RAM signaling pathway blockade in yeast – S. cerevisiae, Pdr1DBD-CYC8 efflux-inhibited sensitized strain, primary screen (AID 1298;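 active = RAM network inhibition above 8.4% in each of two replicates, 3 SD over the compound average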;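 also: 0% = DMSO untreated cells without growth and 100% = 10 µM 1-NA-PP1 full growth; higher means more yeast growth rescued from 5-FOA killing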). As to conditions: S. cerevisiae cbk1-as DSE1-URA3 strain, 5-FOA growth OD615, 2 d; at 50 µM; stronger effect = higher value.
Where [16] appears, read: H69AR cells + 2 uM doxorubicin, measured here: viability with 2 uM doxorubicin, stronger effect = lower value.
Setting [17] is: H69AR cells, compound alone cytotoxicity.

Experimental findings from PubChem BioAssay are described below.

Results filed as inconclusive are left out. Active and inactive are the calls of the source.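 The calls were made as follows, unless noted: active = viability at or below 30% in both replicate assays; inconclusive = viability at or below 30% in just one of the two assays; inactive = the rest.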

Sequence of Receptor tyrosine-protein kinase erbB-2 (Homo sapiens) (P04626 whole entry, looked up): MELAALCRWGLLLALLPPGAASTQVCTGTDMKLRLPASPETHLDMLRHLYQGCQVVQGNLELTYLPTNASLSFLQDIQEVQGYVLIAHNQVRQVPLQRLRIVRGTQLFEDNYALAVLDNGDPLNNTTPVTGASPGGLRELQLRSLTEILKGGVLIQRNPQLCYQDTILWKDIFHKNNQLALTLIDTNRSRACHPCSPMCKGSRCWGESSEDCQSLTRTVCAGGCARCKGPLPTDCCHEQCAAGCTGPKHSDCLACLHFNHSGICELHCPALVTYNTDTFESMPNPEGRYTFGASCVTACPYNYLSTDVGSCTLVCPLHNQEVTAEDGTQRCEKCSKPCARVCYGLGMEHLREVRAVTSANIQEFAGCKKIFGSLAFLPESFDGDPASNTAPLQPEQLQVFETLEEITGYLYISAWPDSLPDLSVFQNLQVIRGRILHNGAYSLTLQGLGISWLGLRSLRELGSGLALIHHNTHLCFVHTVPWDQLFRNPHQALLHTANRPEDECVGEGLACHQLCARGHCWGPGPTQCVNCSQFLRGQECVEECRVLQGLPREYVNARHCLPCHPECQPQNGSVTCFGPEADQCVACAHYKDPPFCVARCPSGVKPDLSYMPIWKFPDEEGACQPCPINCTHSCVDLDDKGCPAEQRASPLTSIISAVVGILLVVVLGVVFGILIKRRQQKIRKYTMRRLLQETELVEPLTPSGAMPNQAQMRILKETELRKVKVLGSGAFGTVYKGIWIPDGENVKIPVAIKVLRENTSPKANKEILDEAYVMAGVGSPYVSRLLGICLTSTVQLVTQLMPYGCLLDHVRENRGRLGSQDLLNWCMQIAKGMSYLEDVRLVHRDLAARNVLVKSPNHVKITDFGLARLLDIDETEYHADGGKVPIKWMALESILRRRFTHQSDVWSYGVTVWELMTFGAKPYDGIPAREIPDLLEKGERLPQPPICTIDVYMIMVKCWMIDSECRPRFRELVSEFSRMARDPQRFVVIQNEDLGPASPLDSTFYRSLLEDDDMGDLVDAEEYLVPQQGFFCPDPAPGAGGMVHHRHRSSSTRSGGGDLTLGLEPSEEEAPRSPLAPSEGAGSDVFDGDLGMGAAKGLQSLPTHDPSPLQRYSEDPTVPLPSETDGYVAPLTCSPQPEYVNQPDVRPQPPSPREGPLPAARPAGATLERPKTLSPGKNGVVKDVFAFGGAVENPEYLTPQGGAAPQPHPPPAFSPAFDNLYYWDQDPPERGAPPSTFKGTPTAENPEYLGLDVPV

Regarding `O=C(CSc1ccc2nnc(-c3ccccc3)n2n1)N1CCN(c2ccccc2)CC1`, the viability (as a rule, a read-out of living cells in per cent, often relative to untreated cells) was 93.5% in [1]; 93.5% (inactive) in test [3]; 77.9% (inactive) in [4]; 83.8% (inactive) in test [5]; 93.4% in test [6] (setting [16]); 83.8% in [6] (setting [17]). Moreover, the viability in [12] is 101% (inactive); in test [13] it was 93.8% (inactive). In [2], the Her2 level is 114% (inactive). Also, in test [6] (H69AR cells + 2 uM doxorubicin), the differential viability (reversal) was -9.57% (inactive). The inhibition (commonly the drop in the measured response relative to a control, in per cent) is -0.13% (inactive) in test [7], 7.67% (inactive) in test [8] and 0.38% (inactive) in [14]. Also, the growth inhibition was -0.235% (inactive) in [9] and 8.33% (inactive) in test [10]. Further, the viability increase in [11] was -3.49% (inactive). The RAM network inhibition in test [15] is 0.93% (inactive).
On to `COc1ccc2[nH]c(C)c(CCN3C(=O)OC(C)(C)C3(C)O)c2c1` (stereo not given), for which the viability in test [1] was 100%; in [3], 100% (inactive); in test [4] it was 102% (inactive); in test [5], 81.5% (inactive); in test [6] (setting [16]), 91.9%; in [6] (setting [17]), 81.5%. In addition, the figures for the viability in [12] and in [13] were 107% (inactive) and 96.4% (inactive), respectively. Also, the Her2 level in test [2] was 108% (inactive). The differential viability (reversal) in test [6] (H69AR cells + 2 uM doxorubicin) was -10.4% (inactive). In addition, the inhibition in test [7] was -5.73% (inactive); in test [8], -6.67% (inactive); in test [14], 1.92% (inactive). The growth inhibition in test [9] is 4.92% (inactive); in test [10] it was -5.26% (inactive). Also, the viability increase in [11] was -1.56% (inactive). In [15], the RAM network inhibition was 2.87% (inactive).
With `COc1cc2c(cc1OC)C(c1ccc(C)o1)CC(=O)N2` (stereo not given), the viability in test [1] was 81.5%; in test [3], 81.5% (inactive); in test [4], 86.2% (inactive); in test [5] it was 89.4% (inactive); in test [6] (setting [16]) it was 80%; in test [6] (setting [17]) it was 89.4%. In addition, the values for the viability in [12] and in test [13] were 80% (inactive) and 78.2% (inactive), respectively. In addition, the Her2 level in [2] was 87.5% (inactive). Besides, the differential viability (reversal) in [6] (H69AR cells + 2 uM doxorubicin) is 9.42% (inactive). Moreover, the inhibition is -0.13% (inactive) in test [7], 4.33% (inactive) in test [8] and 1.21% (inactive) in [14]. The growth inhibition in test [9] was -3.98% (inactive); in test [10], 1.56% (inactive). Moreover, the viability increase in [11] is -4.72% (inactive). Besides, the RAM network inhibition in test [15] was 0.73% (inactive).
As for `CCCC(=O)Nc1cc(C)c2c(=O)oc3ccccc3c2n1`, the viability is 87% in test [1]; 87% (inactive) in test [3]; 63.6% (inactive) in test [4]; 77.6% (inactive) in test [5]; 98% in [6] (setting [16]); 77.6% in test [6] (setting [17]). The viability in test [12] is 82.5% (inactive); in [13] it was 86.1% (inactive). Further, the Her2 level in test [2] is 94.5% (inactive). The differential viability (reversal) in test [6] (H69AR cells + 2 uM doxorubicin) was -20.4% (inactive). In addition, the inhibition in test [7] was -0.4% (inactive); in test [8] it was 0.33% (inactive); in test [14], 1.65% (inactive). The growth inhibition in [9] was -11.5% (inactive); in [10], 3.23% (inactive). The viability increase in [11] was -4.74% (inactive). In addition, in [15], the RAM network inhibition is 8.68% (inactive).
In the case of `CN(C)CCN1C(=O)C(O)=C(C(=O)c2cc3ccccc3o2)C1c1ccc(N(C)C)cc1` (stereo not given), the viability in test [1] was 98.5%; in test [3] it was 98.5% (inactive); in [4], 94.1% (inactive); in [5], 90.2% (inactive); in test [6] (setting [16]) it was 88.5%; in test [6] (setting [17]), 90.2%. Also, the viability was 105% (inactive) in test [12] and 103% (inactive) in test [13]. Further, the Her2 level in test [2] was 105% (inactive). Besides, the differential viability (reversal) in test [6] (H69AR cells + 2 uM doxorubicin) is 1.66% (inactive). Further, the figures for the inhibition in [7], in [8] and in test [14] were -3.47% (inactive), 1.17% (inactive) and 0.685% (inactive), respectively. Besides, the growth inhibition was -14.2% (inactive) in test [9] and -14.1% (inactive) in test [10]. In addition, the viability increase in test [11] was -0.2% (inactive). Also, the RAM network inhibition in [15] is 2.42% (inactive).
